Assay [1] is described as follows: NCI Yeast Anticancer Drug Screen. Data for the rad50 strain (AID 155).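 Note: 0% = growth of vehicle-only cultures of the same strain.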 The conditions noted are these: S. cerevisiae rad50 strain growth inhibition, active compounds read high. An outline of the steps: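 A DNA repair-deficient yeast mutant serves as the test organism; compound-induced growth inhibition is calculated against vehicle-treated cells.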
A short description of assay [2]: NCI Yeast Anticancer Drug Screen. Data for the mec2-1 strain (AID 157). Conditions: S. cerevisiae mec2-1 strain, active compounds read high. An outline of the steps:
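Using mec2-1 yeast: add compound, measure growth, express inhibition versus vehicle-treated cultures.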

Assay [3] in a line: NCI Yeast Anticancer Drug Screen. Data for the sgs1 mgt1 strain (AID 161).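 Note: 0% = growth of cultures given vehicle only.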 Conditions: S. cerevisiae sgs1 mgt1 strain, active compounds read high. An outline of the steps:
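This yeast growth screen uses a strain with defined DNA-repair lesions; compound-treated growth is compared with vehicle-treated growth.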

Assay [4] can be described thus: NCI Yeast Anticancer Drug Screen. Data for the cln2 rad14 strain (AID 165).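 Note: 0% = growth equal to vehicle treated cultures.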 Conditions: S. cerevisiae cln2 rad14 strain, active compounds read high. The procedure, abridged:
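Yeast strain cln2 rad14, bearing defects in cell cycle control and DNA repair, serves as the test system; values reflect growth inhibition compared with vehicle.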

The nature of assay [5]: NCI Yeast Anticancer Drug Screen. Data for the bub3 strain (AID 167). Conditions: S. cerevisiae bub3 mutant strain, active compounds read high. An outline of the steps:
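Inhibition values come from growth of compound-treated mutant yeast normalised to vehicle-treated controls.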

The nature of assay [6]: NCI Yeast Anticancer Drug Screen. Data for the mlh1 rad18 strain (AID 175). The conditions noted are these: S. cerevisiae mlh1 rad18 strain growth inhibition, active compounds read high. An outline of the steps: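 Steps: expose repair-defective yeast to compound; measure growth; express inhibition against vehicle-treated controls.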
Where [7] appears, read: at 5.0 µM (retest, dose inferred, filed as 0.5).
The mark [8] stands for this setting: at 50.0 µM (retest, dose inferred, filed as 5.0).

SMILES strings stand for the structures. This is part of a sample that, as a whole, favours compounds with a hit. Of some 79,000 tested, about 15% had one in any assay. Values without a mark were called inactive. Active and inactive are the calls of the source. Cut-off read from the data, not from the text of the source: active = growth inhibition above about 70%; inactive = the rest.

As for `CCCCCCCCCCCC(=O)Oc1c(Cl)c(Cl)c(C#N)c(Cl)c1Cl`, the growth inhibition in assay [1] (setting [7]) was 5%; in assay [1] (setting [8]), 0%; in assay [1] (at 50.0 µM) it was 70.7% (active); in assay [2] (setting [7]) it was 2%; in assay [2] (setting [8]) it was 3%; in assay [2] (at 50.0 µM), 23.4%. The growth inhibition is 5% in assay [3] (setting [7]); 7% in assay [3] (setting [8]); 60.9% in assay [3] (at 50.0 µM); 12% in assay [4] (setting [7]); -1% in assay [4] (setting [8]); 48.6% in assay [4] (at 50.0 µM). Also, the growth inhibition in assay [5] (setting [7]) is 1%; in assay [5] (setting [8]) it was -1%; in assay [5] (at 50.0 µM) it was 8.7%; in assay [6] (setting [7]) it was 5%; in assay [6] (setting [8]), 13%; in assay [6] (at 50.0 µM) it was 86.7% (active).

Consider `O=c1ccc2c(COc3ccc(Cl)cc3Cl)c3ccc(O)cc3oc-2c1`, for which the growth inhibition in assay [1] (setting [7]) was -4%; in assay [1] (setting [8]), 15%; in assay [1] (at 50.0 µM), 78.5% (active); in assay [2] (setting [7]), -3%; in assay [2] (setting [8]), -1%; in assay [2] (at 50.0 µM), 45.8%. In addition, the growth inhibition was -2% in assay [3] (setting [7]); 12% in assay [3] (setting [8]); 73.9% (active) in assay [3] (at 50.0 µM); 9% in assay [4] (setting [7]); 12% in assay [4] (setting [8]); 26.7% in assay [4] (at 50.0 µM). Further, the growth inhibition in assay [5] (setting [7]) was -4%; in assay [5] (setting [8]), 1%; in assay [5] (at 50.0 µM), 25.1%; in assay [6] (setting [7]), -6%; in assay [6] (setting [8]), 4%; in assay [6] (at 50.0 µM) it was 60.1%.

Consider `O=P(N=P(c1ccccc1)(c1ccccc1)c1ccccc1)(c1ccccc1)c1ccccc1`, for which the growth inhibition in assay [1] (setting [7]) is 70% (active); in assay [1] (setting [8]), 96% (active); in assay [1] (at 50.0 µM), 88% (active); in assay [2] (setting [7]) it was 60%; in assay [2] (setting [8]), 99% (active); in assay [2] (at 50.0 µM) it was 91.6% (active). Moreover, the growth inhibition in assay [3] (setting [7]) was 49%; in assay [3] (setting [8]), 99% (active); in assay [3] (at 50.0 µM), 79% (active); in assay [4] (setting [7]), 40%; in assay [4] (setting [8]), 98% (active); in assay [4] (at 50.0 µM), 92.5% (active). Moreover, the growth inhibition in assay [5] (setting [7]) is 62%; in assay [5] (setting [8]), 99% (active); in assay [5] (at 50.0 µM), 87.2% (active); in assay [6] (setting [7]) it was 71% (active); in assay [6] (setting [8]), 98% (active); in assay [6] (at 50.0 µM) it was 88.7% (active).

For the molecule `CCC[CH2][Sn]([S][Sn]([CH2]CCC)([c]1ccccc1)[c]1ccccc1)([c]1ccccc1)[c]1ccccc1`, the growth inhibition in assay [1] (setting [7]) was 97% (active); in assay [1] (setting [8]) it was 94% (active); in assay [1] (at 50.0 µM), 99.3% (active); in assay [2] (setting [7]), 93% (active); in assay [2] (setting [8]), 95% (active); in assay [2] (at 50.0 µM), 99.5% (active). In addition, the growth inhibition is 99% (active) in assay [3] (setting [7]); 93% (active) in assay [3] (setting [8]); 99.5% (active) in assay [3] (at 50.0 µM); 97% (active) in assay [4] (setting [7]); 83% (active) in assay [4] (setting [8]); 98% (active) in assay [4] (at 50.0 µM). Moreover, the growth inhibition in assay [5] (setting [7]) was 98% (active); in assay [5] (setting [8]) it was 87% (active); in assay [5] (at 50.0 µM), 98.8% (active); in assay [6] (setting [7]) it was 98% (active); in assay [6] (setting [8]) it was 91% (active); in assay [6] (at 50.0 µM) it was 99.3% (active).

Take `OC1(c2ccccc2)CN(CCl)CC(c2ccccc2)O1` (configuration not stated): the growth inhibition in assay [1] (setting [7]) is -2%; in assay [1] (setting [8]), 7%; in assay [1] (at 50.0 µM), -10.6%; in assay [2] (setting [7]) it was 0%; in assay [2] (setting [8]), 2%; in assay [2] (at 50.0 µM) it was 17.3%. Moreover, the growth inhibition in assay [3] (setting [7]) is -1%; in assay [3] (setting [8]) it was 7%; in assay [3] (at 50.0 µM), 46%; in assay [4] (setting [7]) it was 12%; in assay [4] (setting [8]) it was 15%; in assay [4] (at 50.0 µM), 10.4%. Moreover, the growth inhibition was 2% in assay [5] (setting [7]); 6% in assay [5] (setting [8]); 71.8% (active) in assay [5] (at 50.0 µM); -2% in assay [6] (setting [7]); 7% in assay [6] (setting [8]); 47.4% in assay [6] (at 50.0 µM).

For `CCOP(=O)(OCC)/C(C#N)=C/c1coc2cc(C)cc(C)c2c1=O`, the growth inhibition in assay [1] (setting [7]) was 19%; in assay [1] (setting [8]), 99% (active); in assay [1] (at 50.0 µM), 86.7% (active); in assay [2] (setting [7]), -7%; in assay [2] (setting [8]), 100% (active); in assay [2] (at 50.0 µM) it was 91.9% (active). Besides, the growth inhibition in assay [3] (setting [7]) was -10%; in assay [3] (setting [8]), 99% (active); in assay [3] (at 50.0 µM), 78% (active); in assay [4] (setting [7]), 0%; in assay [4] (setting [8]), 99% (active); in assay [4] (at 50.0 µM) it was 59%. Besides, the growth inhibition was -9% in assay [5] (setting [7]); 98% (active) in assay [5] (setting [8]); 87.2% (active) in assay [5] (at 50.0 µM); 26% in assay [6] (setting [7]); 99% (active) in assay [6] (setting [8]); 82.2% (active) in assay [6] (at 50.0 µM).

With `CCCOc1ccc(/C=N/NC(N)=S)cc1`, the growth inhibition was 16% in assay [1] (setting [7]); 73% (active) in assay [1] (setting [8]); 42.1% in assay [1] (at 50.0 µM); 0% in assay [2] (setting [7]); 50% in assay [2] (setting [8]); 59.5% in assay [2] (at 50.0 µM). Also, the growth inhibition in assay [3] (setting [7]) is 16%; in assay [3] (setting [8]), 74% (active); in assay [3] (at 50.0 µM), 69.7%; in assay [4] (setting [7]), 7%; in assay [4] (setting [8]), 65%; in assay [4] (at 50.0 µM), 76.5% (active). For the same molecule, the growth inhibition in assay [5] (setting [7]) is -72%; in assay [5] (setting [8]), 70% (active); in assay [5] (at 50.0 µM), 63.7%; in assay [6] (setting [7]), 12%; in assay [6] (setting [8]) it was 75% (active); in assay [6] (at 50.0 µM) it was 67.3%.

Take `COC(=O)c1nc(=S)[nH]c(C(=O)OC)c1C(=O)c1c(C)[nH]c2ccccc12`: the growth inhibition was -7% in assay [1] (setting [7]); -2% in assay [1] (setting [8]); -25% in assay [1] (at 50.0 µM); -3% in assay [2] (setting [7]); 7% in assay [2] (setting [8]); -5.5% in assay [2] (at 50.0 µM). Also, the growth inhibition was 2% in assay [3] (setting [7]); 1% in assay [3] (setting [8]); -5.15% in assay [3] (at 50.0 µM); 1% in assay [4] (setting [7]); -4% in assay [4] (setting [8]); 30.7% in assay [4] (at 50.0 µM). For the same molecule, the growth inhibition in assay [5] (setting [7]) was -6%; in assay [5] (setting [8]), -7%; in assay [5] (at 50.0 µM), -2.3%; in assay [6] (setting [7]), -7%; in assay [6] (setting [8]), -2%; in assay [6] (at 50.0 µM), 62.2%.

Turning to `CCCOC1=C(Cl)C(=O)c2cccc([N+](=O)[O-])c2C1=O`, the growth inhibition in assay [1] (setting [7]) was 94% (active); in assay [1] (setting [8]) it was 98% (active); in assay [1] (at 50.0 µM), 99.5% (active); in assay [2] (setting [7]), 97% (active); in assay [2] (setting [8]) it was 99% (active); in assay [2] (at 50.0 µM), 99.5% (active). Besides, the growth inhibition in assay [3] (setting [7]) was 81% (active); in assay [3] (setting [8]), 99% (active); in assay [3] (at 50.0 µM) it was 99.4% (active); in assay [4] (setting [7]), 20%; in assay [4] (setting [8]), 99% (active); in assay [4] (at 50.0 µM), 99% (active). Also, the growth inhibition in assay [5] (setting [7]) is 97% (active); in assay [5] (setting [8]), 99% (active); in assay [5] (at 50.0 µM) it was 99.5% (active); in assay [6] (setting [7]) it was 93% (active); in assay [6] (setting [8]) it was 98% (active); in assay [6] (at 50.0 µM), 99.1% (active).
